# Reference: PubChem BioAssay AID1159580 (chemical genetic matrix, 2015)
# Out of some 5,500 compounds screened, about 2,000 (36%) were called active. Another 18% or so got no clear call; they are omitted. The list shows a part of the results. A number with no mark means an inactive call. Rule as the data show it: active = normalized growth mostly below about 0.91 (no sharp cut-off); inconclusive = no clear call, values can overlap the other calls; inactive = mostly above about 0.92.
# Assay: chemical genetic growth profiling, strain panel (AID 1159580);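 also: tested at 20 µM; growth read once vehicle control cultures reached saturation at 30 °C; 1 = growth at the plate median or of vehicle wells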
# Conditions: S. cerevisiae deletion strains, growth OD
# [1] = locus YAL040C, strain CLN3, stronger effect = lower value
# [2] = locus YCL061C, strain MRC1 (second series), stronger effect = lower value
# [3] = locus YER002W, strain NOP16, stronger effect = lower value
# [4] = locus YMR263W, strain SAP30, stronger effect = lower value
# [5] = locus YNL153C, strain GIM3, stronger effect = lower value
# [6] = locus YNL175C, strain NOP13, stronger effect = lower value
# [7] = locus YNL197C, strain WHI3, stronger effect = lower value
# [8] = locus YNL224C, strain SQS1, stronger effect = lower value
# [9] = locus YNL322C, strain KRE1, stronger effect = lower value
# [10] = locus YOR083W, strain WHI5 (second series), stronger effect = lower value
# [11] = locus YPL055C, strain LGE1, stronger effect = lower value
# [12] = locus YPL241C, strain CIN2, stronger effect = lower value
# [13] = locus YAR019C, strain CDC15, stronger effect = lower value
# [14] = locus YBL105C, strain PKC1, stronger effect = lower value
# [15] = locus YBR135W, strain CKS1, stronger effect = lower value
# [16] = locus YBR136W, strain MEC1, stronger effect = lower value
# [17] = locus YBR160W, strain CDC28, stronger effect = lower value
# [18] = locus YDL017W, strain CDC7, stronger effect = lower value
# [19] = locus YDL028C, strain MPS1, stronger effect = lower value
# [20] = locus YDL101C, strain DUN1, stronger effect = lower value
# [21] = locus YDL108W, strain KIN28, stronger effect = lower value
# [22] = locus YDL132W, strain cdc53, stronger effect = lower value
# [23] = locus YDL214C, strain PRR2, stronger effect = lower value
# [24] = locus YDR052C, strain DBF4, stronger effect = lower value
# [25] = locus YDR054C, strain cdc34, stronger effect = lower value
# [26] = locus YDR226W, strain ADK1, stronger effect = lower value
# [27] = locus YDR477W, strain SNF1, stronger effect = lower value
# [28] = locus YER123W, strain YCK3, stronger effect = lower value
# [29] = locus YER133W, strain GLC7, stronger effect = lower value
# [30] = locus YFL009W, strain cdc4, stronger effect = lower value
# [31] = locus YFL029C, strain CAK1, stronger effect = lower value
# [32] = locus YFR003C, strain YPI1, stronger effect = lower value
# [33] = locus YFR019W, strain FAB1, stronger effect = lower value
# [34] = locus YFR028C, strain CDC14, stronger effect = lower value
# [35] = locus YGR040W, strain KSS1, stronger effect = lower value
# [36] = locus YGR052W, strain FMP48, stronger effect = lower value
# [37] = locus YGR092W, strain DBF2, stronger effect = lower value
# [38] = locus YHR030C, strain SLT2, stronger effect = lower value
# [39] = locus YHR079C, strain IRE1, stronger effect = lower value
# [40] = locus YHR082C, strain KSP1, stronger effect = lower value
# [41] = locus YHR205W, strain SCH9, stronger effect = lower value
# [42] = locus YIL147C, strain SLN1, stronger effect = lower value
# [43] = locus YJL095W, strain BCK1, stronger effect = lower value
# [44] = locus YJL128C, strain PBS2, stronger effect = lower value
# [45] = locus YJL157C, strain FAR1, stronger effect = lower value
# [46] = locus YJR016C, strain ILV3, stronger effect = lower value
# [47] = locus YJR066W, strain TOR1 (second series), stronger effect = lower value
# [48] = locus YJR066W, strain TOR1, stronger effect = lower value
# [49] = locus YKL048C, strain ELM1, stronger effect = lower value
# [50] = locus YKL067W, strain YNK1, stronger effect = lower value
# [51] = locus YKL101W, strain HSL1, stronger effect = lower value
# [52] = locus YKL193C, strain SDS22, stronger effect = lower value
# [53] = locus YKL203C, strain TOR2, stronger effect = lower value
# [54] = locus YLR113W, strain HOG1, stronger effect = lower value
# [55] = locus YLR133W, strain CKI1, stronger effect = lower value
# [56] = locus YLR403W, strain SFP1, stronger effect = lower value
# [57] = locus YML070W, strain DAK1, stronger effect = lower value
# [58] = locus YMR001C, strain CDC5, stronger effect = lower value
# [59] = locus YMR205C, strain PFK2 (second series), stronger effect = lower value
# [60] = locus YMR277W, strain FCP1, stronger effect = lower value
# [61] = locus YNL006W, strain LST8, stronger effect = lower value
# [62] = locus YNL020C, strain ARK1, stronger effect = lower value
# [63] = locus YNL161W, strain CBK1, stronger effect = lower value
# [64] = locus YNL183C, strain NPR1, stronger effect = lower value
# [65] = locus YNL207W, strain RIO2, stronger effect = lower value
# [66] = locus YNL222W, strain SSU72, stronger effect = lower value
# [67] = locus YNL307C, strain MCK1 (second series), stronger effect = lower value
# [68] = locus YOL078W, strain AVO1, stronger effect = lower value
# [69] = locus YOL136C, strain PFK27, stronger effect = lower value
# [70] = locus YOR061W, strain CKA2, stronger effect = lower value
# [71] = locus YOR119C, strain RIO1, stronger effect = lower value
# [72] = locus YOR231W, strain MKK1, stronger effect = lower value
# [73] = locus YOR329C, strain SCD5, stronger effect = lower value
# [74] = locus YPL031C, strain PHO85, stronger effect = lower value
# [75] = locus YPL153C, strain RAD53, stronger effect = lower value
# [76] = locus YPL204W, strain HRR25, stronger effect = lower value
# [77] = locus YPL209C, strain IPL1, stronger effect = lower value
# [78] = locus YPL256C, strain CLN2, stronger effect = lower value
# [79] = locus YPR025C, strain CCL1, stronger effect = lower value
# [80] = locus YPR106W, strain ISR1, stronger effect = lower value
# [81] = locus YPR111W, strain DBF20, stronger effect = lower value
# [82] = strain NNK1, stronger effect = lower value
# [83] = strain TSCII, stronger effect = lower value
# [84] = locus YAL013W, strain DEP1, stronger effect = lower value
# [85] = locus YDR363W, strain ESC2, stronger effect = lower value
# [86] = locus YGR078C, strain PAC10, stronger effect = lower value
# [87] = locus YMR307W, strain GAS1, stronger effect = lower value
compound,measurement,setting,value
C#CC(N)CCC(=O)O (stereo not given),normalized growth,[1],1.02
same,normalized growth,[2],1.01
same,normalized growth,[3],1.01
same,normalized growth,"locus YGR229C, strain SMI1, stronger effect = lower value",1.01
same,normalized growth,[4],1.01
same,normalized growth,[5],1
same,normalized growth,[6],1.02
same,normalized growth,[7],1.02
same,normalized growth,[8],1
same,normalized growth,[9],1.01
same,normalized growth,[10],0.988
same,normalized growth,[11],0.989
same,normalized growth,[12],1.01
S=C(Nc1cc(Cl)c(Cl)cc1Cl)Nc1ccccc1Br,normalized growth,[13],0.958
same,normalized growth,[14],0.969
same,normalized growth,[15],0.964
same,normalized growth,[16],0.953
same,normalized growth,[17],0.961
same,normalized growth,[18],0.963
same,normalized growth,[19],0.953
same,normalized growth,[20],0.977
same,normalized growth,[21],0.958
same,normalized growth,[22],0.96
same,normalized growth,[23],0.884
same,normalized growth,[24],0.97
same,normalized growth,[25],0.969
same,normalized growth,[26],0.947
same,normalized growth,[27],0.875
same,normalized growth,[28],0.833
same,normalized growth,[29],0.87
same,normalized growth,[30],0.963
same,normalized growth,[31],0.949
same,normalized growth,[32],0.969
same,normalized growth,[33],0.899
same,normalized growth,[34],0.943
same,normalized growth,[35],0.861
same,normalized growth,[36],0.848
same,normalized growth,[37],0.77
same,normalized growth,[38],0.67 (active)
same,normalized growth,[39],0.82
same,normalized growth,[40],0.822
same,normalized growth,[41],0.812
same,normalized growth,[42],0.939
same,normalized growth,[43],0.796
same,normalized growth,[44],0.927
same,normalized growth,[45],0.898
same,normalized growth,[46],0.961
same,normalized growth,[47],0.848
same,normalized growth,[48],0.786
same,normalized growth,[49],0.911
same,normalized growth,[50],0.892
same,normalized growth,[51],0.842
same,normalized growth,[52],0.96
same,normalized growth,[53],0.913
same,normalized growth,[54],0.828 (active)
same,normalized growth,[55],0.861
same,normalized growth,[56],0.754
same,normalized growth,[57],0.86
same,normalized growth,[58],0.957
same,normalized growth,[59],0.873
same,normalized growth,[60],0.959
same,normalized growth,[61],0.984
same,normalized growth,[62],0.844
same,normalized growth,[63],0.977
same,normalized growth,[64],0.791
same,normalized growth,[65],0.962
same,normalized growth,[66],0.97
same,normalized growth,[67],0.839
same,normalized growth,[68],0.962
same,normalized growth,[69],0.854
same,normalized growth,[70],0.749
same,normalized growth,[71],0.869
same,normalized growth,[72],0.846
same,normalized growth,[73],0.975
same,normalized growth,[74],0.873
same,normalized growth,[75],0.837
same,normalized growth,[76],0.848
same,normalized growth,[77],0.966
same,normalized growth,[78],0.809 (active)
same,normalized growth,[79],0.966
same,normalized growth,[80],0.942
same,normalized growth,[81],0.935
same,normalized growth,[82],0.961
same,normalized growth,[83],0.953
S=C(NNc1ccccc1)Nc1cc(Cl)ccc1Cl,normalized growth,[13],0.963
same,normalized growth,[14],0.958
same,normalized growth,[15],0.96
same,normalized growth,[16],0.962
same,normalized growth,[17],0.963
same,normalized growth,[18],0.962
same,normalized growth,[19],0.97
same,normalized growth,[20],0.963
same,normalized growth,[21],0.974
same,normalized growth,[22],0.959
same,normalized growth,[23],0.953
same,normalized growth,[24],0.966
same,normalized growth,[25],0.939
same,normalized growth,[26],0.985
same,normalized growth,[27],0.945
same,normalized growth,[28],0.921
same,normalized growth,[29],0.958
same,normalized growth,[30],0.974
same,normalized growth,[31],0.95
same,normalized growth,[32],0.961
same,normalized growth,[33],1
same,normalized growth,[34],0.965
same,normalized growth,[35],0.94
same,normalized growth,[36],1.02
same,normalized growth,[37],0.726
same,normalized growth,[38],0.853
same,normalized growth,[39],0.909
same,normalized growth,[40],0.935
same,normalized growth,[41],0.938
same,normalized growth,[42],0.965
same,normalized growth,[43],0.918
same,normalized growth,[44],0.967
same,normalized growth,[45],0.947
same,normalized growth,[46],0.961
same,normalized growth,[47],0.934
same,normalized growth,[48],0.894
same,normalized growth,[49],0.951
same,normalized growth,[50],0.976
same,normalized growth,[51],0.957
same,normalized growth,[52],0.955
same,normalized growth,[53],1
same,normalized growth,[54],0.874
same,normalized growth,[55],0.955
same,normalized growth,[56],0.936
same,normalized growth,[57],0.948
same,normalized growth,[58],0.959
same,normalized growth,[59],0.98
same,normalized growth,[60],0.957
same,normalized growth,[61],0.971
same,normalized growth,[62],0.964
same,normalized growth,[63],0.956
same,normalized growth,[64],0.957
same,normalized growth,[65],0.946
same,normalized growth,[66],0.957
same,normalized growth,[67],0.914
same,normalized growth,[68],0.958
same,normalized growth,[69],0.953
same,normalized growth,[70],0.909
same,normalized growth,[71],0.958
same,normalized growth,[72],0.928
same,normalized growth,[73],0.952
same,normalized growth,[74],0.925
same,normalized growth,[75],0.922
same,normalized growth,[76],0.938
same,normalized growth,[77],0.964
same,normalized growth,[78],0.893
same,normalized growth,[79],0.96
same,normalized growth,[80],0.964
same,normalized growth,[81],0.973
same,normalized growth,[82],0.964
same,normalized growth,[83],0.957
NC(CCCP(=O)(O)O)C(=O)O (stereo not given),normalized growth,[84],0.993
same,normalized growth,[1],1.01
same,normalized growth,[2],1
same,normalized growth,[85],1.09
same,normalized growth,[3],0.993
same,normalized growth,[86],1.02
same,normalized growth,[4],1
same,normalized growth,[87],0.982
same,normalized growth,[6],1.01
same,normalized growth,[7],1
same,normalized growth,[8],1.02
same,normalized growth,[9],1
same,normalized growth,[10],1.01
same,normalized growth,[11],0.977
same,normalized growth,[12],0.993
O=C1NC(c2cccc([N+](=O)[O-])c2)=CCN1c1ccccc1O,normalized growth,[84],0.998
same,normalized growth,[1],0.994
same,normalized growth,[2],1.01
same,normalized growth,[85],1.01
same,normalized growth,[3],1
same,normalized growth,[86],1.02
same,normalized growth,"locus YJR075W, strain HOC1, stronger effect = lower value",1.01
same,normalized growth,[4],1
same,normalized growth,[87],1
same,normalized growth,[5],1.05
same,normalized growth,[6],1
same,normalized growth,[7],1.01
same,normalized growth,[8],0.995
same,normalized growth,[9],0.998
same,normalized growth,[10],1.01
